Experimental data taken from PubChem BioAssay (Tox21).
Where “and” joins values, the source holds several entries; their conditions need not be identical. Equal entries are not always repeated. Some compounds were tested as several samples or in several runs, with calls that do not always agree. Calls of active or inactive are those of the source. Where a call stands in place of a potency, no number is given. Unless noted, calls come from the whole dose curve; as a rule, active = well fitted curve in the direction sought with a large enough effect in the repeat runs; inconclusive = weak or mixed curves; inactive = no such curve, though single readings can be large; an effect the other way counts as inactive or inconclusive.

Assays:
[1] = tested on: thyroid hormone receptor (rat, GH3 cells); assay: qHTS assay to identify small molecule agonists of the thyroid receptor (TR) signaling pathway (AID 743066; calls by dose curve)
[2] = qHTS assay to identify small molecule antagonists of the estrogen receptor alpha (ER-alpha) signaling pathway - cell viability counter screen (AID 743074; calls by dose curve;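 note: HEK293 cells carrying ER-alpha-UAS-bla reporter stimulated with 17beta-estradiol; nearly all actives have a fitted effect of over 45% in size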)
[3] = molecular target: Aromatase (Homo sapiens) (UniProt P11511); assay: qHTS assay to identify aromatase inhibitors (AID 743083); note: nearly all actives have a fitted effect of over 55% in size; note: potency is the fitted concentration of half-maximal effect
Aromatase (Homo sapiens), sequence (P11511 whole entry, looked up): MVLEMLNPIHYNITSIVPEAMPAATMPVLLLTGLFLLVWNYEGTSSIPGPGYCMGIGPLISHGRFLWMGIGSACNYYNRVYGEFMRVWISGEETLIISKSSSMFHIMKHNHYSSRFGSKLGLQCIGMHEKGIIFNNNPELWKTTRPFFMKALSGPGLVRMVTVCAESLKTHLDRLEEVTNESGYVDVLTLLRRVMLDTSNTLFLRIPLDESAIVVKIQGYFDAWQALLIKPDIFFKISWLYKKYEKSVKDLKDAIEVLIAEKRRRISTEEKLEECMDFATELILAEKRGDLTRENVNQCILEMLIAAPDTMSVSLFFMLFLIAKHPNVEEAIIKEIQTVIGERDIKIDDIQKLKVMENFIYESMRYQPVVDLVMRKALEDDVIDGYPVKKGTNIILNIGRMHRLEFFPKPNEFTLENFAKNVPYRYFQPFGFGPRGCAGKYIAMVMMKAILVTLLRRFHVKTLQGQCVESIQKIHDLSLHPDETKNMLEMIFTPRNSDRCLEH

[4] = qHTS assay to identify aromatase inhibitors - cell viability counter screen (AID 743084);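 note: cells stimulated with testosterone during compound exposure; nearly all actives have a fitted effect of over 55% in size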; note: potency is the fitted concentration of half-maximal effect
[5] = molecular target: Aryl hydrocarbon receptor (Homo sapiens) (UniProt P35869); assay: qHTS assay to identify small molecule that activate the aryl hydrocarbon receptor (AhR) signaling pathway (AID 743085); note: nearly all actives have a fitted effect of over 15% in size; note: potency is the fitted concentration of half-maximal effect;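 for activation: HG2L7.5c1 human HepG2 liver cells with stably integrated DRE-driven firefly reporter; series mostly up to about 70 µM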
Aryl hydrocarbon receptor (Homo sapiens), sequence (P35869 whole entry, looked up): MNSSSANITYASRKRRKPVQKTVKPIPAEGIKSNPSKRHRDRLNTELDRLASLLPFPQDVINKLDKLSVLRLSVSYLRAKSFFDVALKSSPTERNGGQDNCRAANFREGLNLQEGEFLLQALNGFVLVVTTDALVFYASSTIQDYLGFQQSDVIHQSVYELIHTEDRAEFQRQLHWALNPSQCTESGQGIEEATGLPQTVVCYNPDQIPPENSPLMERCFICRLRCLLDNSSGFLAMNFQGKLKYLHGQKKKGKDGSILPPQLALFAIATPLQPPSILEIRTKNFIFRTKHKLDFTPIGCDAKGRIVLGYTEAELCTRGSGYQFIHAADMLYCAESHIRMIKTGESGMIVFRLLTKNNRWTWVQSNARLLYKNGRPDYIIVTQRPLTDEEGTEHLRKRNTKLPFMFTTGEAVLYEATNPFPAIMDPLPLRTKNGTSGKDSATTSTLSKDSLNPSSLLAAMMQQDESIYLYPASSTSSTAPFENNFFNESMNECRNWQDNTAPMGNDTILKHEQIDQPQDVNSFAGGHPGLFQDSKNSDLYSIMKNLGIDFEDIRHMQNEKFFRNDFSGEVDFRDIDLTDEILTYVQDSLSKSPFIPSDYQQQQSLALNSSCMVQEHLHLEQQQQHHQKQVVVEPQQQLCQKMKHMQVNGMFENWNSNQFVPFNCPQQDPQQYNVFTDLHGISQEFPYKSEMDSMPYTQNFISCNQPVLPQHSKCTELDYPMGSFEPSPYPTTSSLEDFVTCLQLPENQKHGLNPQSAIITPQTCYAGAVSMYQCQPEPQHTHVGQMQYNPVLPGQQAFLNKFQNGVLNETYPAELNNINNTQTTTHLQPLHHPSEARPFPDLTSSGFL
How it was run: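 Reporter assay in engineered HepG2 line HG2L7.5c1, whose plasmid carries twenty dioxin responsive elements upstream of firefly luciferase. Treatment lasted 24 h at 37C; ONE-Glo luminescence gauged induction.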

[6] = qHTS assay to identify small molecule that activate the aryl hydrocarbon receptor (AhR) signaling pathway - cell viability counter screen (AID 743086); note: nearly all actives have a fitted effect of over 45% in size; note: potency is the fitted concentration of half-maximal effect
How it was run: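 HepG2-AhR-luc (HG2L7.5c1) cells, 4000/well, were preincubated 5 h at 37C, exposed to compound in qHTS format for 24 hr at 37C, then given CellTiter-Fluor for 30 min; viability was read as fluorescence in the reporter wells.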

[7] = molecular target: Peroxisome proliferator-activated receptor gamma (Homo sapiens) (UniProt P37231); assay: qHTS assay to identify small molecule agonists of the peroxisome proliferator-activated receptor gamma (PPARg) signaling pathway (AID 743094; active = well fitted activation curve with a large enough effect in the signal ratio in the repeat runs, not every such curve was filed as active; inconclusive = weak or mixed curves, or effect the other way; inactive = no such curve, though single readings can be large or run the other way; the % refers to the signal ratio)
Peroxisome proliferator-activated receptor gamma (Homo sapiens), sequence (P37231 whole entry, looked up): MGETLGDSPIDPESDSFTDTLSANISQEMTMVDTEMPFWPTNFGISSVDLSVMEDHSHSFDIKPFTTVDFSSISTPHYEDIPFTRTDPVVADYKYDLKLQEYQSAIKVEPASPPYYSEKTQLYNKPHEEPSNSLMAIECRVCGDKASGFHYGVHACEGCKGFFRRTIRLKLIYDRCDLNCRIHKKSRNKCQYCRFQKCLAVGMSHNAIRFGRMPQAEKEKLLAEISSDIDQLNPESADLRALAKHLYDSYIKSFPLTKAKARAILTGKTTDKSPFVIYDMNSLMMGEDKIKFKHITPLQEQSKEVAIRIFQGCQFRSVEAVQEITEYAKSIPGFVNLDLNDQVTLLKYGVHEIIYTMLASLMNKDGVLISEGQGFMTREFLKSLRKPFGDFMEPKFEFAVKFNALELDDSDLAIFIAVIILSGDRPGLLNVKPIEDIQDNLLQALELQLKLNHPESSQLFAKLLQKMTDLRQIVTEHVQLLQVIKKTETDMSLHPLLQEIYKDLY
How it was run: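 Fluorescence-based beta-lactamase readout in HEK293H PPARg UAS-bla cells after 17 h compound exposure (37C) and 1 h B/G FRET substrate incubation at room temperature.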

[8] = molecular target: Peroxisome proliferator-activated receptor gamma (Homo sapiens) (UniProt P37231); assay: qHTS assay to identify small molecule antagonists of the peroxisome proliferator-activated receptor gamma (PPARg) signaling pathway (AID 743191; calls by dose curve; note: series mostly up to about 63 µM; nearly all actives have a fitted effect of over 30% in size)
How it was run: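 GeneBLAzer PPARg UAS-bla HEK293H cells carrying a UAS-driven beta-lactamase reporter were plated at 3000 cells/well, preincubated 5 h at 37C, then given compound for 17 h at 37C; LiveBLAzer B/G FRET substrate was read after 1 h at room temperature.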

[9] = qHTS assay to identify small molecule antagonists of the peroxisome proliferator-activated receptor gamma (PPARg) signaling pathway - cell viability counter screen (AID 743194); note: nearly all actives have a fitted effect of over 55% in size
How it was run: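 PPARg-UAS-bla HEK293H cells were plated, rested 5 h at 37 C, then treated with compounds plus rosiglitazone (50 nM final) for 17 h at 37 C; viability was then read by CellTiter-Glo luminescence after 30 min at room temperature.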

[10] = qHTS assay for small molecule agonists of the antioxidant response element (ARE) signaling pathway - cell viability counter screen (AID 743203; calls by dose curve; note: nearly all actives have a fitted effect of over 55% in size; note: potency is the fitted concentration of half-maximal effect)
How it was run: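 Parallel cytotoxicity read-out for the ARE-bla screen: HepG2 reporter cells, 16 hrs with compounds, then CellTiter-Glo luminescence.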

[11] = qHTS assay for small molecule activators of the heat shock response signaling pathway - cell viability counter screen (AID 743209); note: nearly all actives have a fitted effect of over 50% in size; note: potency is the fitted concentration of half-maximal effect
How it was run: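 To flag cytotoxic compounds, HSE-bla HeLa cells plated at 1500 cells/well were dosed for 5 h at 37 C, followed by the reporter FRET read and then CellTiter-Glo, with luminescence recorded 30 min after reagent addition.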

[12] = qHTS assay to identify small molecule antagonists of the thyroid receptor (TR) signaling pathway - cell viability counter screen (AID 743064); note: nearly all actives have a fitted effect of over 50% in size; note: potency is the fitted concentration of half-maximal effect
How it was run: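 Same-well viability check: GH3.TRE-Luc cells stimulated with 1 nM T3 alongside test compound for 23.5 h, followed by CellTiter-Fluor fluorescence.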

[13] = molecular target: Estrogen receptor (Homo sapiens) (UniProt P03372); assay: qHTS assay to identify small molecule antagonists of the estrogen receptor alpha (ER-alpha) signaling pathway (AID 743069; active = well fitted curve in the direction sought with a large enough effect in the signal ratio in the repeat runs, not every such curve was filed as active; inconclusive = weak or mixed curves, or effect the other way; inactive = no such curve, though single readings can be large or run the other way; the % refers to the signal ratio)
Estrogen receptor (Homo sapiens), sequence (P03372 whole entry, looked up): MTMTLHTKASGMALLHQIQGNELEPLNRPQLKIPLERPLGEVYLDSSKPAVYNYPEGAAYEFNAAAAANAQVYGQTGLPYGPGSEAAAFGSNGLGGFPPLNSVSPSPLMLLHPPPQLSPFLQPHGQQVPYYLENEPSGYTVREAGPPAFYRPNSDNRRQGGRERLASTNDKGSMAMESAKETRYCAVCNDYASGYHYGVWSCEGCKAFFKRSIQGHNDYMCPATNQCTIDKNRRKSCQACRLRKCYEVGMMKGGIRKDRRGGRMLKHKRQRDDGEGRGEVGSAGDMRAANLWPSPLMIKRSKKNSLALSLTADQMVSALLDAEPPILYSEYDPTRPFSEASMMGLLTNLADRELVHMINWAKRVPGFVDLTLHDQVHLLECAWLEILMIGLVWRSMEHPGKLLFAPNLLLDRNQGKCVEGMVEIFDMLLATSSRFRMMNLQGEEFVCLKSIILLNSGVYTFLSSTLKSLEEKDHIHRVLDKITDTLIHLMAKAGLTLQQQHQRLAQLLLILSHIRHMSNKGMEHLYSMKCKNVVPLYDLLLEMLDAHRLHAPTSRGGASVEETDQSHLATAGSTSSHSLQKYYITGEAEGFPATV
How it was run: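 A 17beta-estradiol challenge was applied right after compound transfer to ER-alpha-UAS-bla HEK293 cells previously kept in charcoal-stripped serum. Plates stood 18 hr at 37C and 5% CO2; fluorescence was read following 2 hr FRET substrate loading at room temperature.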

[14] = molecular target: Estrogen receptor (Homo sapiens) (UniProt P03372); assay: qHTS assay to identify small molecule agonists of the estrogen receptor alpha (ER-alpha) signaling pathway (AID 743075; calls by dose curve;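 note: HEK293 GripTite cells with ER-alpha and UAS-driven beta-lactamase reporter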; note: potency is the fitted concentration of half-maximal effect)
[15] = molecular target: Estrogen receptor (Homo sapiens) (UniProt P03372); assay: qHTS assay to identify small molecule agonists of the estrogen receptor alpha (ER-alpha) signaling pathway using the BG1 cell line (AID 743079); note: nearly all actives have a fitted effect of over 20% in size; note: potency is the fitted concentration of half-maximal effect
[16] = qHTS assay to identify small molecule antagonists of the estrogen receptor alpha (ER-alpha) signaling pathway using the BG1 cell line - cell viability counter screen (AID 743081);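 note: compound given together with 17beta-estradiol as the ER stimulus; nearly all actives have a fitted effect of over 45% in size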; note: potency is the fitted concentration of half-maximal effect
[17] = qHTS assay for small molecule agonists of the antioxidant response element (ARE) signaling pathway (AID 743202; active = well fitted activation curve with a large enough effect in the signal ratio in the repeat runs, not every such curve was filed as active; inconclusive = weak or mixed curves, or effect the other way; inactive = no such curve, though single readings can be large or run the other way; the % refers to the signal ratio; note: potency is the fitted concentration of half-maximal effect)
How it was run: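 Following a 16 h, 37 C exposure of reporter HepG2 cells (ARE-driven beta-lactamase, 2,000 cells/well) to compounds, FRET substrate was applied for 2 h at room temperature and fluorescence intensity recorded.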

[18] = qHTS assay for small molecule activators of the heat shock response signaling pathway (AID 743210; active = well fitted activation curve with a large enough effect in the signal ratio in the repeat runs, with a control signal flat, not every such curve was filed as active; inconclusive = weak or mixed curves; the % refers to the signal ratio; note: series mostly up to about 63 µM)
How it was run: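 Heat shock element–beta-lactamase HeLa reporter cells; qHTS with compounds for 5 h at 37 C; detection by FRET substrate fluorescence after 2.5 h at RT.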

[19] = qHTS assay to identify small molecule antagonists of the thyroid receptor (TR) signaling pathway (AID 743065); note: nearly all actives have a fitted effect of over 55% in size; note: potency is the fitted concentration of half-maximal effect
How it was run: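 GH3.TRE-Luc rat pituitary cells carrying two TR response elements driving luciferase were plated for 4 h, given compound plus 1 nM T3 (final), and incubated 23.5 h at 37 C. ONE-Glo luminescence measured reporter inhibition; CellTiter-Fluor fluorescence tracked cytotoxicity.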

[20] = qHTS assay to identify small molecule antagonists of the estrogen receptor alpha (ER-alpha) signaling pathway using the BG1 cell line (AID 743080; calls by dose curve;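 note: BG1 cells stimulated with 17beta-estradiol alongside compound; series mostly up to about 70 µM; nearly all actives have a fitted effect of over 25% in size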)
How it was run: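 After 5 days in phenol-red-free 10% charcoal-stripped FBS medium, BG1-Luc-4E2 cells were seeded, left 24 h at 37 C, co-treated with compounds and 17beta-estradiol for 21.5 h, then assayed for viability and luciferase.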

| SMILES | Potency [1] | Potency [2] | Potency [3] | Potency [4] | Potency [5] | Potency [6] | Potency [7] | Potency [8] | Potency [9] | Potency [10] | Potency [11] | Potency [12] | Potency [13] | Potency [14] | Potency [15] | Potency [16] | Potency [17] | Potency [18] | Potency [19] | Potency [20] |
| --- | --- | --- | --- | --- | --- | --- | --- | --- | --- | --- | --- | --- | --- | --- | --- | --- | --- | --- | --- | --- |
| NC(N)=NC(=O)Cc1c(Cl)cccc1Cl | inactive | inactive | inactive | inactive | inactive | inactive | inactive | inactive | inactive | inactive | inactive |  |  |  |  |  |  |  |  |  |
| CC(C)CCOCc1ccccc1 |  | inactive | inactive | inactive | inactive | inactive | inactive | inactive | inactive | inactive | inactive | inactive | inactive | inactive | inactive | inactive | inactive | inactive |  |  |
| C/C=C/c1ccc(OCC)c(O)c1 | inactive | inactive | inactive | inactive |  | inactive | inactive | inactive |  |  | inactive |  |  |  |  | inactive | inactive | inactive | inactive |  |
| Nc1ccc2cc3ccccc3cc2c1 | inactive |  | inactive |  | 62.2 µM (active) and 8.63 µM (active) |  |  |  | inactive | inactive | inactive |  |  |  | 9.86 µM (active) and 24.3 µM (active) | inactive |  |  | inactive |  |
| NC(=Nc1ccccc1)Nc1ccccc1 | inactive | inactive | 21.1 µM (active) | inactive | inactive and 19.3 µM (active) | 6.11 µM (active) | inactive |  | inactive |  | inactive |  | inactive | inactive |  |  | 13.3 µM (active) | inactive | inactive |  |
| CCCOC(=O)c1cc(O)c(O)c(O)c1 | inactive | inactive | inactive |  | 4.22 µM (active) and inactive | inactive | inactive |  | inactive | inactive | inactive |  |  | 9.52 µM [inconclusive] (active) and 19.4 µM [inconclusive] (active) and 61.6 µM [inconclusive] (active) | 26.6 µM (active) and inactive | inactive | 15.3 µM (active) | inactive | inactive | inactive |
| Nc1ccc(O)cc1 |  | inactive | inactive and 31.8 µM (active) | 54.5 µM (active) and 31.8 µM (active) |  | 54.5 µM (active) and 50.4 µM (active) | inactive |  | inactive | 12.7 µM (active) and inactive | 25.5 µM (active) and inactive | 8.41 µM (active) and 17.2 µM (active) and 14.2 µM (active) |  | inactive | inactive | inactive and 63.5 µM (active) | 29.8 µM (active) | inactive |  | inactive |
| CC(COc1ccccc1)N(CCCl)Cc1ccccc1 (configuration not stated) |  | inactive | inactive | inactive |  | inactive | inactive | inactive |  | 61.1 µM (active) and inactive | inactive |  |  |  |  | inactive |  |  |  |  |
| CC(C)(C)NCC(O)COc1ccccc1OCC1CCCO1 (configuration not stated) |  |  |  |  |  |  |  |  | inactive | inactive | inactive |  |  |  |  |  | inactive | inactive |  |  |
| C1COC(NC(C2CC2)C2CC2)=N1 | inactive | inactive | inactive | inactive | inactive | inactive | inactive |  | inactive | inactive | inactive |  | inactive | inactive |  | inactive | inactive | inactive | 29.8 µM (active) |  |
| CC(=O)O[C@]1(C(C)=O)CC[C@H]2[C@@H]3C[C@H](C)C4=CC(=O)CC[C@]4(C)[C@H]3CC[C@@]21C |  | inactive | inactive | inactive | inactive | inactive |  |  | inactive |  | inactive | inactive |  | inactive | inactive | inactive |  |  |  |  |
| c1ccc2c(c1)-c1cccc3c1c-2cc1ccccc13 |  | inactive | inactive | inactive | 8.43 µM (active) and 6.86 µM (active) | inactive |  |  | inactive |  | inactive |  |  |  | inactive | inactive | 1.34 µM (active) |  |  |  |
| O=C(O)Cn1cnnn1 |  |  |  |  |  |  |  | inactive | inactive | inactive | inactive |  |  |  |  |  | inactive | inactive |  |  |
| COC(c1ccccc1)(c1ccccc1)[C@H](Oc1nc(C)cc(C)n1)C(=O)O | inactive | inactive | inactive | inactive | inactive | inactive | inactive |  | inactive | inactive |  |  |  |  |  |  | inactive | inactive | inactive |  |
| CC(C)(C)NCC(O)c1cc(O)cc(O)c1 (configuration not stated) | inactive | inactive | inactive | inactive | inactive | inactive | inactive |  | inactive | inactive | inactive |  |  |  |  | inactive | inactive | inactive | inactive |  |
